Test results: PubChem BioAssay (NCATS)
Results filed as inconclusive are left out. Calls of active or inactive are those of the source. The call rests on the fitted dose curve; in most records, active means well fitted cell-killing curve with a large enough effect; inconclusive means small, poorly fitted or top-dose-only effect, or effect the other way; inactive means no such curve, though single readings can be large or run the other way.

assay: Quantitative High-Throughput drug screen in 47 multiple myeloma cell lines against the NCATS MIPE library collection: OPM1_PLB cell viability assay (AID 1918989); details: CellTiter-Glo, 48 h; series mostly up to 45.8 µM; viability (% of control): at the top concentration; further: nearly all actives have a fitted effect of over 40% in size
Text: PI: Beverly A. Mock Ph.D.
Laboratory of Cancer Biology and Genetics,
Center for Cancer Research, National Cancer Institute,
National Institute of Health, Bethesda, Maryland
Drug resistance and disease progression are common in multiple myeloma (MM) patients, underscoring the need for new therapeutic combinations. […] We hypothesized that effective combinations would reduce MYC expression and enhance p16 activity. […] These preclinical data identify potentially useful drug combinations for evaluation in drug-resistant MM and reveal potential mechanisms of combined drug sensitivity.
Described herein is the primary MIPE qHTS used to cherrypick compounds. Validated compounds were then further tested for potential synergistic activiy.
[1] Peat TJ, Gaikwad SM, Dubois W, Gyabaah-Kessie N, Zhang S, Gorjifard S, Phyo Z, Andres M, Hughitt VK, Simpson RM, Miller MA, Girvin AT, Taylor A, Williams D, D'Antonio N, Zhang Y, Rajagopalan A, Flietner E, Wilson K, Zhang X, Shinn P, Klumpp-Thomas C, McKnight C, Itkin Z, Chen L, Kazandijian D, Zhang J, Michalowski AM, Simmons JK, Keats J, Thomas CJ, Mock BA. Drug combinations identified by high-throughput screening promote cell cycle transition and upregulate Smad pathways in myeloma. Cancer Lett. 2023 Aug 1;568:216284. doi: 10.1016/j.canlet.2023.216284. Epub 2023 Jun 24. PMID: 37356470; PMCID: PMC10408729.
SEQUENCE No. (e.g., 1, 2, 3, etc.); […] (e.g., Cells, Incubation, Reagent, etc.); VALUE and DESCRIPTION.
1; Cells; 5 uL; white, solid bottom 1536-well Greiner assay plate.
2; Compounds; 23 nL; Kalypsis pin tool (Wako USA) equipped with a 1536-well pin head to transfer to the assay plates.
3; Incubation; 48 hours; 37C incubation.
4; Reagent;5uL; CellTiter Glo (Promega).
5; Detector; 425V; Luminescence; Viewlux PerkinElmer.
NOTES (numbers refer to Sequence numbers above)
1. The cell-based screening methods employed in this study were like those previously published. Briefly, the corresponding myeloma cell lines were screened in 1,536-well plates with 500 cells, 5-uL per well for inhibition of cell viability (assessed by measuring ATP levels with CellTiterGlo).
2. NCATS MIPE 4.0 library of approved and investigational drugs were added using the Kalypsis pin tool. Wells treated with DMSO only for 100% viability and media only for 0% viability were used as controls.
3. The assay plates were covered and incubated for 48 hours in a 37C, 5% CO2 incubator with controlled humidity.
4. After 48 hours, CellTilter-GloTM luminescent substrate mix (Promega) reagent was added to the assay plate and plates we incubated for 5 min at room temperature.
5. Signal was measured as median relative luminescence units on a ViewLux (PerkinElmer) multiplate reader.
[1] Heske CM, Davis MI, Baumgart JT, Wilson K, Gormally MV, Chen L, Zhang X, Ceribelli M, Duveau DY, Guha R, Ferrer M, Arnaldez FI, Ji J, Tran HL, Zhang Y, Mendoza A, Helman LJ, Thomas CJ. Matrix Screen Identifies Synergistic Combination of PARP Inhibitors and Nicotinamide Phosphoribosyltransferase (NAMPT) Inhibitors in Ewing Sarcoma. Clin Cancer Res. 2017 Dec 1;23(23):7301-7311. doi: 10.1158/1078-0432.CCR-17-1121. Epub 2017 Sep 12. PMID: 28899971; PMCID: PMC6636827.
Potency means the concentration at half of the fitted maximal effect.

| SMILES | Potency | viability (% of control) |
| --- | --- | --- |
| COc1ccc2c3n(c(=NC(=O)c4cccnc4)nc2c1OC)CCN3 | 16.6 µM (active) |  |
| CC(C)(Sc1ccc(CCN(CCCCC2CCCCC2)C(=O)NC2CCCCC2)cc1)C(=O)O |  | 138% (inactive) |
| Oc1cccc(-c2nc(N3CCOCC3)c3oc4ncccc4c3n2)c1 | 0.0855 µM (active) |  |
| CN(C)c1ccc(Nc2nc(N)n(C(=O)c3c(F)cccc3F)n2)cc1 | 5.26 µM (active) |  |
| O=S(=O)(N=Cc1c(O)ccc2ccccc12)c1cccs1 | 7.43 µM (active) |  |
| Cc1c(CN2CCN(C(=O)C(C)C)CC2)sc2c(N3CCOCC3)nc(-c3cnc(N)nc3)nc12 | 0.118 µM (active) |  |
| CCN(c1ccccc1)c1cc(NC)[n+](C)c(C)n1 |  | 134% (inactive) |
| CC(C[N+](C)(C)C)OC(N)=O (stereo not given) |  | 109% (inactive) |
| Cc1cccc(-c2nn(C(=S)Nc3ccccc3)cc2-c2ccnc3ccccc23)n1 | 6.62 µM (active) |  |
| O=C1[C@H](Cc2ccc(O)cc2)N2C(=O)CCN(C(=O)NCc3ccccc3)[C@H]2CN1Cc1cccc2ccccc12 | 8.33 µM (active) |  |
| COc1cccc2cc(-c3nc(C4CCC(C(=O)O)CC4)n4ncnc(N)c34)[nH]c12 (stereo not given) | 2.35 µM (active) |  |
| CCn1cc(C(=O)O)c(=O)c2cc(F)c(N3CCNC(C)C3)c(F)c21 (stereo not given) | 11.8 µM (active) |  |
| CS(=O)(=O)c1ccc(C(=O)Nc2ccc(Cl)c(-c3ccccn3)c2)c(Cl)c1 | 18.7 µM (active) |  |
| CS(=O)(=O)c1cccc(CNc2nc(Nc3ccc4c(c3)CCC(=O)N4)ncc2C(F)(F)F)c1 | 18.7 µM (active) |  |
| Cc1cc2c(F)c(Oc3ncnn4cc(OC[C@@H](C)O)c(C)c34)ccc2[nH]1 | 20.9 µM (active) |  |
| O=C(Nc1ccc(F)c(C(F)(F)F)c1)Nc1nnc(-c2ccncc2)s1 | 13.2 µM (active) |  |
| Cc1ccc(NC(=O)c2cccc(C(C)(C)C#N)c2)cc1Nc1ccc2ncn(C)c(=O)c2c1 | 14.8 µM (active) |  |
| Nc1cccc(S(=O)(=O)N2CCCN(S(=O)(=O)c3ccc4c(c3)OCCO4)CC2)c1 |  | 111% (inactive) |
| NNCCc1ccccc1 |  | 119% (inactive) |
| Fc1ccc(Cl)cc1-c1nc(Nc2ccncc2)c2nccnc2n1 | 14.8 µM (active) |  |

| SMILES | Potency | viability (% of control) |
| --- | --- | --- |
| COc1ccc(-c2ccc3c(N4CCOCC4)nc(N4C[C@@H](C)O[C@@H](C)C4)nc3n2)cc1CO | 0.935 µM (active) |  |
| C[C@]1(c2nc3c(C(N)=O)cccc3[nH]2)CCCN1 |  | 114% (inactive) |
| CN(C)C(=O)c1ccc(S(=O)(=O)c2ccc(NC(=O)[C@@](C)(O)C(F)(F)F)c(Cl)c2)cc1 |  | 102% (inactive) |
| CCOc1cc(N2CCC(O)CC2)ccc1Nc1ncc2c(n1)N(C)c1ccccc1C(=O)N2C | 2.96 µM (active) |  |
| O=C1CCc2cc(OCCCCc3nnnn3C3CCCCC3)ccc2N1 |  | 101% (inactive) |
| CNC(=O)c1ccc(N2C(=S)N(c3ccc(C#N)c(C(F)(F)F)c3)C(=O)C2(C)C)cc1F |  | 111% (inactive) |
| CCn1c(-c2nonc2N)nc2c(C#CC(C)(C)O)ncc(OC[C@H]3CCCNC3)c21 | 0.148 µM (active) |  |
| O=C(c1cc(Cc2n[nH]c(=O)c3ccccc23)ccc1F)N1CCN(C(=O)C2CC2)CC1 |  | 94.6% (inactive) |
| CCC(C)n1ncn(-c2ccc(N3CCN(c4ccc(OC[C@H]5CO[C@](Cn6cncn6)(c6ccc(Cl)cc6Cl)O5)cc4)CC3)cc2)c1=O (stereo not given in full) |  | 112% (inactive) |
| COc1ccccc1[C@H](c1cccc2ccccc12)[C@@](C)(C#N)C(=O)N1CCC(c2cccc(C(F)(F)F)c2)CC1 | 5.9 µM (active) |  |
| CCOC(=O)C1=C[C@]2(CC)CCCN3CCc4c(n1c1ccccc41)[C@@H]32 | 8.33 µM (active) |  |
| COc1ccc(-c2oc3cc(OC)ccc3c2C(=O)c2ccc(C#N)cc2)cc1 |  | 140% (inactive) |
| CC(=O)NC(C)c1ccc(Oc2ccc(OC(C)C)cc2)cc1 (stereo not given) | 1.48 µM (active) |  |
| CC(=O)Oc1ccccc1C(=O)O |  | 170% (inactive) |
| COc1ccc(-c2ccc3c(N4CCOC[C@H]4C)nc(N4CCOC[C@H]4C)nc3n2)cc1CO | 0.0148 µM (active) |  |
| COc1cc2c(cc1OC)CN(CCc1ccc(NC(=O)c3cccc4c(=O)c5cccc(OC)c5[nH]c34)cc1)CC2 | 16.6 µM (active) |  |
| CCCCCCCc1ccc(CCc2cccc(O)c2C(=O)O)cc1 | 20.9 µM (active) |  |
| CNC[C@H](O)c1cccc(O)c1 |  | 146% (inactive) |
| Cc1cc2c(C(C)C)c(O)c(O)c(C=O)c2c(O)c1-c1c(C)cc2c(C(C)C)c(O)c(O)c(C=O)c2c1O | 10.5 µM (active) |  |
| COc1cc2nccc(Oc3ccc(NC(=O)NC4CC4)c(Cl)c3)c2cc1C(N)=O | 16.6 µM (active) |  |
